Data from PubChem BioAssay AID624491 (Broad Institute, 2012).
The whole screen tested about 1,800 compounds, of which about 1,400 (78%) were called active. Roughly 2% stayed inconclusive and do not appear here.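 The calls were made as follows: active = fitted curve crossing a set activation limit at or below the highest valid dose tested; inconclusive = flat fit at 30 to 70% activation, or poor fit; inactive = the rest, including signal decreases.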 The set was probably picked from earlier hits. Not all results are given here. Results with a measured potency or affinity are listed apart.

assay: N-linked glycosylation inhibitors, luciferase reporter, dose response, D54 ERlucT cells, luminescence, cherry-picks (AID 624491); settings: 24 h, 100% = twice neutral-control luminescence; series mostly up to 19.5 µM;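 also: signal gain reflects blocked N-linked glycosylation of a luciferase reporter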

Activation (NLG inhibition), inactive:
CCN(c1ccccc1)S(=O)(=O)c1ccc(N)c(OC)c1
c1ccc(CCNc2nc(-c3ccccn3)nc3ccccc23)cc1
COc1cccc(C2=NOC(C(=O)NCc3ccco3)C2)c1 (stereo not given)
COc1ccc(C2=NOC(C(=O)NCc3ccco3)C2)cc1OC (stereo not given)
COc1cc(CNc2ccc(O)cc2)cc(Br)c1OCc1ccccc1
COc1cc(C(=O)OC2CCCCC2=O)cc(OC)c1C (stereo not given)
COc1cc(C(=O)OCC(=O)c2cc(C)n(C)c2C)cc(OC)c1OC
CN(C)CCCN(C(=O)c1ccc(S(=O)(=O)N2CCc3ccccc3C2)cc1)c1nc2ccc(F)cc2s1
Cc1ccc(S(=O)(=O)N2CCCCC2CCNC(=O)C(=O)NCc2ccco2)cc1 (stereo not given)
O=C(CSc1ncnc2nc[nH]c12)c1ccc([N+](=O)[O-])cc1
CCOC(=O)/C=c1/s/c(=C\c2c(OC)ccc3ccccc23)c(=O)n1CC(=O)NCC1CCCO1 (stereo not given)
CCOC(=O)c1[nH]c(C)c(C(=O)Nc2cccc(Cl)c2C)c1C
Cc1ccc2c(CNCc3ccccc3)cc(=O)oc2c1
CCOC(=O)n1c(=O)n(Cc2ccc(OC)cc2)c2ccccc21
FC(F)(F)c1nnc2c(Sc3ccc(Cl)cc3)nc3ccccc3n12
CC(=O)c1cccc(-c2ccnc3c2CC(C(=O)NCCc2ccccc2)O3)c1 (stereo not given)
Cc1[nH]c2ccc(C(=O)OC(C)C(=O)NCc3ccccc3)cc2c1C (stereo not given)
COc1ccc(-c2cc(-c3ccccc3)c(C#N)c(S(C)=O)n2)cc1 (stereo not given)
C/C(CC(=O)NCc1ccc(Cl)cc1)=N\NC(=O)COc1ccc(C)cc1Br
CC(=O)N1N=C(c2ccccc2)OC1c1ccc([N+](=O)[O-])s1 (stereo not given)
CC1CN(C(=O)/C=C/c2ccc([N+](=O)[O-])s2)CC(C)O1 (stereo not given)
CCOC(=O)c1c(C)c(C(=O)Nc2ccc(N(C)C)cc2)c(C)n1CC
Cc1ccc(Nc2nc(-c3cccnc3)nc3ccccc23)cc1
CC(Nc1nc(-c2cccnc2)nc2ccccc12)c1ccc(F)cc1 (stereo not given)
O=C1c2ccccc2C(=O)C12OC2c1ccc(Cl)cc1Cl (stereo not given)
Cc1ccc2nc(SCC(=O)Nc3ccc4sc(C)nc4c3)c(C#N)cc2c1
CCCCCCCCCCn1c2c(c(=N)c3c1CCC3)CCC2
CCCn1c(=N)n(CC(=O)c2ccc([N+](=O)[O-])cc2)c2ccccc21
Cn1c(Cl)cnc1C1CC(=O)c2cc(Cl)ccc2O1 (stereo not given)
COc1ccc(OC)c(/C=C/c2ccc3cccc(O)c3n2)c1
COc1ccc(NC(=O)c2cccc(Oc3ccccc3)c2)cn1
Cn1c(SCC(=O)c2ccccc2)ncc(C(=O)Nc2ccc(F)cc2)c1=O
Cn1c(SCC(=O)c2ccccc2)ncc(C(=O)Nc2ccccc2)c1=O
CCOc1ccc(Nc2nnc(SCc3nc4ccccc4c(=O)[nH]3)s2)cc1
CC1=Nc2cc(C(=O)NCC3CCCO3)ccc2Sc2ccc(Br)cc21 (stereo not given)
CC1(C(=O)NCc2ccccc2)Cc2c(-c3ccc(C(N)=O)cc3)ccnc2O1 (stereo not given)
CC(=O)Nc1ccc(-c2ccnc3c2CC(C)(C(=O)NCc2ccco2)O3)cc1 (stereo not given)
CC1(C(=O)NCc2cccs2)Cc2c(-c3ccc(C(N)=O)cc3)ccnc2O1 (stereo not given)
O=C(NCCN1C(=O)S/C(=C\c2cccc(Cl)c2Cl)C1=O)C1=COCCO1
CC[C@@H]1CC=C[C@H]2[C@H]1C(=O)N(Cc1ccccc1)[C@H]2c1ccoc1
c1ccc2[nH]c3cc4ncnc4cc3nc2c1
NS(=O)(=O)c1ccc(N=Nc2c(O)[nH]c3ccc(Br)cc23)cc1
COc1ccc(CN(C)c2ncnc3sccc23)c(OC)c1OC
CCc1ccccc1NC(=O)Cn1nnc(C(=O)NCc2cccs2)c1N
COc1ccc(C(=O)/C=C/c2ccccc2F)c(OC(=O)c2ccc([N+](=O)[O-])cc2)c1
O=C(NCc1ccc2c(c1)OCO2)c1cc([N+](=O)[O-])ccc1N1CCOCC1
CC1=C[C@@H](C)[C@@H](c2ccc(C(F)(F)F)cc2)OC1=O
O=C(COc1ccc2c(-c3ccccc3)cc(=O)oc2c1)N[C@@H](Cc1c[nH]c2ccc(O)cc12)C(=O)O
COc1ccc2c(c1)c1ccc3c(c1n2C)C(=O)C=CC3=O
COc1cc2c(cc1OC)C(c1ccccc1)N(C(=O)CCl)CC2 (stereo not given)
COc1ccc(CC(=O)NCc2ccccc2)cc1
COc1ccc(NS(=O)(=O)c2cc(NC(=O)c3nn(C)c(=O)c4ccccc34)ccc2OC)cc1
COc1cc2nc(NC(=O)c3ccccc3)sc(=O)c2cc1OC
COc1ccc(C(=O)c2sc(Nc3ccccc3)nc2N)cc1OC
COc1ccccc1N(C)S(=O)(=O)c1ccc(C(=O)OCC(=O)N2CCC2)cc1
CC1CN(C(=O)c2cc(-c3ccc(Cl)s3)nc3ccccc23)CC(C)O1 (stereo not given)
O=C(c1cc(-c2cccs2)nc2ccccc12)N1CCN(c2ccccc2)CC1
O=C(N/N=C/c1ccc2c(c1)OCO2)c1sc2cc(Cl)ccc2c1Cl
Oc1[nH]c(N=C2N=c3ccccc3=N2)c2ccccc12
COc1cc(/C=C2/C(=O)N(C)C(=S)N2C)ccc1OCc1cccc(F)c1
C(=N\Nc1nc2ccccc2[nH]1)/c1c[nH]c2ccccc12
CCOC(=O)N1CCN(C(=O)c2cccc(N3C(=O)NC4CC3(C)Oc3ccc(Cl)cc34)c2)CC1 (stereo not given)
O=C(c1cccc([N+](=O)[O-])c1)N1CCN(c2cccc(Cl)c2)CC1
CCOc1ccc(C(=O)Nc2cc(-c3nc4ccccc4[nH]3)ccc2Cl)cc1[N+](=O)[O-]
Cc1c(Cl)ccc2c(C(=O)Nc3cc(C(C)(C)C)on3)cc(-c3ccccn3)nc12
O=C1COc2ccc(C(=O)/C=C/c3ccccc3)cc2N1
O=C(Cc1ccc(Cl)cc1)Nc1ccccc1N1CCN(C(=O)c2ccccc2)CC1
COc1ccc(N2CC(C(=O)Nc3cc(C(F)(F)F)ccc3N3CCCC3)CC2=O)c(OC)c1 (stereo not given)
NC(=O)[C@H]1CC2(CC(c3cccc(NC(=O)COc4ccc(Cl)cc4)c3)=NO2)CN1C(=O)C(c1ccccc1)c1ccccc1 (stereo not given in full)
O=C(COc1ccc(Oc2ccccc2)cc1)NCc1cn2ccccc2n1
O=C(c1ccc(Cl)cc1)C(CN1CCCCC1)c1ccccc1 (stereo not given)
Cc1cc(=O)oc2cc(OCC3CC(c4ccccc4)=NO3)ccc12 (stereo not given)
CC(=O)Nc1ccc(/C=C/C(=O)c2ccc3c(c2)OCCO3)cc1
COc1cc(/C=C/C(=O)c2ccc3c(c2)OCCO3)cc(OC)c1OC
CCOc1cc(/C=C/C(=O)c2ccc(C)cc2)ccc1OCC(=O)N(C)C
O=C(/C=C/c1ccncc1)c1ccc2c(c1)OCCO2
O=C(C=Cc1ccc2c(c1)OCO2)C=Cc1ccc2c(c1)OCO2
C=CCOc1ccc(C2C(C#N)=C(N)N(Nc3ccccc3)C3=C2C(=O)CCC3)cc1OC (stereo not given)
Cc1cc(OC(C)C)nc(NCc2ccccc2)n1
COc1ccc(Cn2c(=O)cc(N)n(-c3ccccc3C)c2=O)cc1
Cn1c(N)c(C(=O)COC(=O)c2cc(S(=O)(=O)N3CCOCC3)ccc2F)c(=O)n(C)c1=O
CCCCCCCCCCCCCCCC[n+]1ccc(/C=N/O)cc1
Cc1ccc(OCCOC(=O)c2c(-c3ccccc3)noc2C)cc1
Cc1cc(C)c(C)c(OC(=O)c2sc(Cl)nc2C)c1
COc1ccc(C(=O)c2sc(Nc3ccccc3)nc2N)cc1
CN(C)c1ccc(/C=N/NC(=O)c2ccccc2Cl)cc1
Cc1cc2cc(CNC(=O)Cc3cccs3)ccc2n1C
Cc1ccc(Cc2c(C)nc3nc(SCC(=O)NCc4ccco4)nn3c2C)cc1
CCOc1ccc(Nc2nc(Cc3nnc(SCC(=O)NCc4ccco4)n3CC)cs2)cc1
S=c1[nH]nc(-c2cc(-c3ccccc3)n[nH]2)n1/N=C/C(Br)=C/c1ccccc1
COC(=O)CC1COc2ccccc2N1S(=O)(=O)c1ccc(OC)cc1 (stereo not given)
COc1ccc(F)cc1C1=CC(=O)C[C@H](c2ccc3c(c2)OCO3)C1
CN1CC(=O)N2C(c3ccc(Cl)cc3)c3[nH]c4ccccc4c3C[C@H]2C1=O (stereo not given in full)
CCc1ccc(/C=N/NC(=O)c2cc(-c3ccncc3)nc3ccccc23)s1
COc1cc(N=Nc2cccc(S(N)(=O)=O)c2)c2ccccc2c1N
Oc1ccc(NCc2cccs2)cc1
OCC1OC(n2cnc3c(=S)nc[nH]c32)CC1O (stereo not given)
Cc1ccc2nsnc2c1NC(=O)c1ccc([N+](=O)[O-])o1
O=C(Nc1c(Cl)ccc2nsnc12)c1ccc([N+](=O)[O-])o1
Oc1ccc(N=Nc2ccccc2)o1
CCCCCc1ccc(OCCC[n+]2ccccc2)c(CCCCC)c1
Cc1noc(C)c1COc1ccccc1C(=O)N1CCN(c2cccc(C(F)(F)F)c2)CC1
COc1ccc(CCCNC(=O)C2(C)Cc3c(-c4ccc5c(c4)OCO5)ccnc3O2)cc1 (stereo not given)
CC1(C(=O)Nc2ccc(Cl)cc2)Cc2c(-c3ccc4c(c3)OCO4)ccnc2O1 (stereo not given)
CC1(C(=O)NCc2ccccc2)Cc2c(-c3ccccc3)ccnc2O1 (stereo not given)
